# Publication PMC11006913
# Numbering of substitutions follows the chain as printed.
# Legend:
# Assay in all cases: PBM; 200 nM protein, PBS
# Conditions in all cases: dsDNA, one strand shown
# HOXA4 [1] = biological target: HOXA4 (Homo sapiens, UniProt Q00056 201-287, W262R)
# HOXA4 [2] = biological target: HOXA4 (Homo sapiens, UniProt Q00056 201-287, R217L)
# NKX2-6 = biological target: T1, NKX2-6 (Homo sapiens, UniProt A6NCS4 118-204, R150C)
# T1 sequence: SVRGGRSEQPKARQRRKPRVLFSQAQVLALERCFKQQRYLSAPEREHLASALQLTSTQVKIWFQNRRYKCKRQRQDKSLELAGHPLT
# SHOX = SHOX (Homo sapiens, UniProt O15266 103-189, R173C)
# Chain of SHOX (O15266 103-189 R173C): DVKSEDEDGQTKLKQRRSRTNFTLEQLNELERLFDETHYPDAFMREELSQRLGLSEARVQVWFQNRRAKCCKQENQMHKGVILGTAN
# HOXA4 [3] = biological target: HOXA4 (Homo sapiens, UniProt Q00056 201-287)
# Chain of HOXA4 (Homo sapiens, UniProt Q00056 201-287) (Q00056 201-287): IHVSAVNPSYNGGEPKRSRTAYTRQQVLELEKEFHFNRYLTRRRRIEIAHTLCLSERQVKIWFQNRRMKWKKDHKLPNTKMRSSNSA
# PAX4 [4] = biological target: T2, PAX4 (Homo sapiens, UniProt O43316 9-242)
# T2 sequence: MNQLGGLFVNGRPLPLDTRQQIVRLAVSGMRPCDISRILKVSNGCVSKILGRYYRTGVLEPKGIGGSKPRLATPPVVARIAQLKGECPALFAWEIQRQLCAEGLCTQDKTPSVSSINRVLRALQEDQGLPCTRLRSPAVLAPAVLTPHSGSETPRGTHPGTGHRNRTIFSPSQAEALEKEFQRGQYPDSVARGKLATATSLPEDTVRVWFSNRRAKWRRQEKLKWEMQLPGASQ
# PAX4 [5] = biological target: T3, PAX4 (Homo sapiens, UniProt O43316 9-242, R200Q)
# T3 sequence: T2 sequence with R192Q
# VENTX = biological target: T4, VENTX (Homo sapiens, UniProt O95231 78-163)
# T4 sequence: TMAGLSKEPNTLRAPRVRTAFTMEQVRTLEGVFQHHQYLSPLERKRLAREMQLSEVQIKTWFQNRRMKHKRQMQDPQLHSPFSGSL
# HOXC9 [6] = biological target: HOXC9 (Homo sapiens, UniProt P31274 178-260, K195R)
# Chain of HOXC9 (Homo sapiens, UniProt P31274 178-260, K195R) (P31274 178-260 K195R): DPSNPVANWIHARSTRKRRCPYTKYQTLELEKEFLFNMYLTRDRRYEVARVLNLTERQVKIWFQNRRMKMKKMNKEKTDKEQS
# HOXC9 [7] = biological target: HOXC9 (Homo sapiens, UniProt P31274 178-260)
# Chain of HOXC9 (Homo sapiens, UniProt P31274 178-260) (P31274 178-260): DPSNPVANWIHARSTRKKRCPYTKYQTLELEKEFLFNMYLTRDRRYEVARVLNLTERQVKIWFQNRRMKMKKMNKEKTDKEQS
# HOXC9 [8] = biological target: HOXC9 (Homo sapiens, UniProt P31274 178-260, R193K)
# Chain of HOXC9 (Homo sapiens, UniProt P31274 178-260, R193K) (P31274 178-260 R193K): as the sequence (P31274 178-260) above, with R16K counted along it
# HOXC9 [9] = biological target: HOXC9 (Homo sapiens, UniProt P31274 178-260, R222W)
# Chain of HOXC9 (Homo sapiens, UniProt P31274 178-260, R222W) (P31274 178-260 R222W): as the sequence (P31274 178-260) above, with R45W counted along it
# HOXC10 = HOXC10 (Homo sapiens, UniProt Q9NYD6 254-340)
# Chain of HOXC10 (Q9NYD6 254-340): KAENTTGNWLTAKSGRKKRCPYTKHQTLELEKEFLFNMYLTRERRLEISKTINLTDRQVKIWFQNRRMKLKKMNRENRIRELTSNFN
# SIX6 [10] = biological target: T5, SIX6 (Homo sapiens, UniProt O95475 114-200, L143V)
# T5 sequence: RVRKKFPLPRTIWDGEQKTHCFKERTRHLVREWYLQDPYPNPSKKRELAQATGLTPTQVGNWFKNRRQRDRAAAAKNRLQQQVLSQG
# SIX6 [11] = biological target: T6, SIX6 (Homo sapiens, UniProt O95475 114-200, H141N)
# T6 sequence: T5 sequence with H28N, V30L
# SIX6 [12] = biological target: T7, SIX6 (Homo sapiens, UniProt O95475 114-200, L143M)
# T7 sequence: T5 sequence with V30M
# SIX6 [13] = biological target: T8, SIX6 (Homo sapiens, UniProt O95475 114-200, L143I)
# T8 sequence: T5 sequence with V30I
# SIX6 [14] = biological target: T9, SIX6 (Homo sapiens, UniProt O95475 114-200, T165A)
# T9 sequence: T5 sequence with V30L, T52A
# SIX6 [15] = biological target: T10, SIX6 (Homo sapiens, UniProt O95475 114-200)
# T10 sequence: T5 sequence with V30L
# Chain of HOXA4 (Homo sapiens, UniProt Q00056 201-287, R217L) (Q00056 201-287 R217L): as the sequence (Q00056 201-287) above, with R17L counted along it
# Chain of HOXA4 (Homo sapiens, UniProt Q00056 201-287, W262R) (Q00056 201-287 W262R): as the sequence (Q00056 201-287) above, with W62R counted along it
sequence,measurement,setting,value
CCGAGCGG,binding signal,HOXA4 [1],"9.72 upbm affinity estimate (log intensity, higher = more binding, comparable within an allelic series)"
same,binding signal,HOXA4 [2],"9.78 upbm affinity estimate (log intensity, higher = more binding, comparable within an allelic series)"
same,binding signal,NKX2-6,"9.43 upbm affinity estimate (log intensity, higher = more binding, comparable within an allelic series)"
same,binding signal,SHOX,"7.07 upbm affinity estimate (log intensity, higher = more binding, comparable within an allelic series)"
same,binding signal,HOXA4 [3],"9.77 upbm affinity estimate (log intensity, higher = more binding, comparable within an allelic series)"
AATTAAGC,binding signal,PAX4 [4],"12.2 upbm affinity estimate (log intensity, higher = more binding, comparable within an allelic series)"
same,binding signal,PAX4 [5],"12 upbm affinity estimate (log intensity, higher = more binding, comparable within an allelic series)"
same,binding signal,SHOX,"9.54 upbm affinity estimate (log intensity, higher = more binding, comparable within an allelic series)"
AATTAGCG,binding signal,VENTX,"12.3 upbm affinity estimate (log intensity, higher = more binding, comparable within an allelic series)"
same,binding signal,PAX4 [4],"12.4 upbm affinity estimate (log intensity, higher = more binding, comparable within an allelic series)"
same,binding signal,PAX4 [5],"12.3 upbm affinity estimate (log intensity, higher = more binding, comparable within an allelic series)"
same,binding signal,SHOX,"9.63 upbm affinity estimate (log intensity, higher = more binding, comparable within an allelic series)"
GGAAGACC,binding signal,SHOX,"7.18 upbm affinity estimate (log intensity, higher = more binding, comparable within an allelic series)"
AATTAAGT,binding signal,PAX4 [4],"12.1 upbm affinity estimate (log intensity, higher = more binding, comparable within an allelic series)"
same,binding signal,PAX4 [5],"11.9 upbm affinity estimate (log intensity, higher = more binding, comparable within an allelic series)"
same,binding signal,SHOX,"9.31 upbm affinity estimate (log intensity, higher = more binding, comparable within an allelic series)"
CCGTAGGC,binding signal,HOXC9 [6],"9.73 upbm affinity estimate (log intensity, higher = more binding, comparable within an allelic series)"
same,binding signal,HOXC9 [7],"9.68 upbm affinity estimate (log intensity, higher = more binding, comparable within an allelic series)"
same,binding signal,HOXC9 [8],"9.78 upbm affinity estimate (log intensity, higher = more binding, comparable within an allelic series)"
same,binding signal,HOXC9 [9],"9.77 upbm affinity estimate (log intensity, higher = more binding, comparable within an allelic series)"
CCAGCGCA,binding signal,HOXC9 [6],"9.45 upbm affinity estimate (log intensity, higher = more binding, comparable within an allelic series)"
same,binding signal,HOXC10,"10 upbm affinity estimate (log intensity, higher = more binding, comparable within an allelic series)"
same,binding signal,HOXC9 [7],"9.65 upbm affinity estimate (log intensity, higher = more binding, comparable within an allelic series)"
same,binding signal,HOXC9 [8],"9.5 upbm affinity estimate (log intensity, higher = more binding, comparable within an allelic series)"
same,binding signal,HOXC9 [9],"9.6 upbm affinity estimate (log intensity, higher = more binding, comparable within an allelic series)"
CGCGTAGC,binding signal,SIX6 [10],"8.9 upbm affinity estimate (log intensity, higher = more binding, comparable within an allelic series)"
same,binding signal,SIX6 [11],"9.02 upbm affinity estimate (log intensity, higher = more binding, comparable within an allelic series)"
same,binding signal,SIX6 [12],"8.94 upbm affinity estimate (log intensity, higher = more binding, comparable within an allelic series)"
same,binding signal,SIX6 [13],"8.99 upbm affinity estimate (log intensity, higher = more binding, comparable within an allelic series)"
same,binding signal,SIX6 [14],"9.02 upbm affinity estimate (log intensity, higher = more binding, comparable within an allelic series)"
same,binding signal,SIX6 [15],"9 upbm affinity estimate (log intensity, higher = more binding, comparable within an allelic series)"
AGAGCGCG,binding signal,PAX4 [4],"9.24 upbm affinity estimate (log intensity, higher = more binding, comparable within an allelic series)"
same,binding signal,PAX4 [5],"9.35 upbm affinity estimate (log intensity, higher = more binding, comparable within an allelic series)"
